# What was measured:
# Test in all cases: DAPPL (digital affinity profiling via proximity ligation, sequencing); 10 mM Tris-HCl pH 7.5, 50 mM NaCl, 1 mM DTT, 4% glycerol, room temperature, 30 min; GST-TFs on glutathione beads, 16-mer random dsDNA library, 0.1% formaldehyde crosslink after washing; high values mean tight binding
# FEV = molecular target: T1, FEV (Homo sapiens, UniProt Q99581 1-238); details: protein: recombinant; tags: N-terminal GST; dsDNA, one strand shown
# T1 sequence: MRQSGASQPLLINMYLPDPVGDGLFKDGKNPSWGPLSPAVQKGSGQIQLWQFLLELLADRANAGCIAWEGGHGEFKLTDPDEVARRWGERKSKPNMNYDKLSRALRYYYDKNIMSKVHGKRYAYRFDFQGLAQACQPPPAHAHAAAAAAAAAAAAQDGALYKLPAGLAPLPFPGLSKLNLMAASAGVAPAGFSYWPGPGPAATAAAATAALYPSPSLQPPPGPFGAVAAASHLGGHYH
# Summary of the method: (§1)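 Each value of binding signal is a hexamer's read frequency for a factor divided by the same hexamer's frequency in the tag-only sample. Barcoded, bead-captured GST fusions of human transcription factors made in yeast were pooled with that sample and incubated with 200 nmole of a random double-stranded 16-mer DNA library in Tris/NaCl/DTT/glycerol buffer at room temperature for 30 min. Washing, 0.1% formaldehyde crosslinking, proximity ligation, PCR and Illumina NextSeq500 sequencing followed.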
# ETV5 = ETV5 (Homo sapiens, UniProt P41161 1-510); details: protein: recombinant; tags: N-terminal GST; dsDNA, one strand shown
# ETV5, sequence (P41161 whole entry): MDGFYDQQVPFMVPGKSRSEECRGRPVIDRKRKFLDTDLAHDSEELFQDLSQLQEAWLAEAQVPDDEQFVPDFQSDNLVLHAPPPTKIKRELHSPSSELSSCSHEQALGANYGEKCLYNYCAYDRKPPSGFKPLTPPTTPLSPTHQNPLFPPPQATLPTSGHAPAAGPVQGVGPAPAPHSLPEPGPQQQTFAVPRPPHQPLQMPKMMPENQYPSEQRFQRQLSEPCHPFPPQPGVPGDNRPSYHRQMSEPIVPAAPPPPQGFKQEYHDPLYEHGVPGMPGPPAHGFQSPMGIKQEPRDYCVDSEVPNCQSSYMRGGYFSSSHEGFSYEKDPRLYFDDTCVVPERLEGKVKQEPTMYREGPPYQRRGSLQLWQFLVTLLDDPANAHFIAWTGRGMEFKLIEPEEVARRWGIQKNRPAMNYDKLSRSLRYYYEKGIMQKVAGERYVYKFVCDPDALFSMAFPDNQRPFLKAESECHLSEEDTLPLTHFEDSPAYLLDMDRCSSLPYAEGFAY
# Summary of the method: as §1
# HSF1 = HSF1 (Homo sapiens, UniProt Q00613 1-529); details: protein: recombinant; tags: N-terminal GST; chain copies: 3; dsDNA, one strand shown
# HSF1, sequence (Q00613 whole entry): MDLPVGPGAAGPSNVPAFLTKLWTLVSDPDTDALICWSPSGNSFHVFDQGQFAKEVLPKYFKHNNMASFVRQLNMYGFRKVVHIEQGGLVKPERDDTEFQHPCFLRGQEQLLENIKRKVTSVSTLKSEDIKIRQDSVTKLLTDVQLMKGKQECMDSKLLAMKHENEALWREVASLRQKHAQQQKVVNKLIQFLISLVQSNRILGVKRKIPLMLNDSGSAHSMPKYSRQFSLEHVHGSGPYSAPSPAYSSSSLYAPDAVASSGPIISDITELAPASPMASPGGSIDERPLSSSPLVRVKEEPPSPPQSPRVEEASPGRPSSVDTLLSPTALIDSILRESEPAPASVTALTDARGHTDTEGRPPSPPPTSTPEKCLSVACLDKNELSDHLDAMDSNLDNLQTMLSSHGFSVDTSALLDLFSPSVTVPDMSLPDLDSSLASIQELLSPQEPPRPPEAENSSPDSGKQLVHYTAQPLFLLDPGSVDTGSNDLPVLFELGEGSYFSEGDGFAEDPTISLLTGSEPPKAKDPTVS
# Summary of the method: as §1
# SPIC = molecular target: T2, SPIC (Homo sapiens, UniProt Q8N5J4 1-248); details: protein: recombinant; tags: N-terminal GST; dsDNA, one strand shown
# T2 sequence: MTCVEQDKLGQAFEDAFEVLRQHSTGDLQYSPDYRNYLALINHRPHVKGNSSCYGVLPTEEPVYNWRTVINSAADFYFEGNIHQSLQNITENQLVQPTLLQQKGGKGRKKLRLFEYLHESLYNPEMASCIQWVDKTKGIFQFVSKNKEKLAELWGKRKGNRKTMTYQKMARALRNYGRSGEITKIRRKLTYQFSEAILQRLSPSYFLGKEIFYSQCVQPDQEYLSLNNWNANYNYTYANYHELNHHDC
# Summary of the method: as §1
# ELF4 = ELF4 (Homo sapiens, UniProt Q99607 1-663); details: protein: recombinant; tags: N-terminal GST; dsDNA, one strand shown
# ELF4, sequence (Q99607 whole entry): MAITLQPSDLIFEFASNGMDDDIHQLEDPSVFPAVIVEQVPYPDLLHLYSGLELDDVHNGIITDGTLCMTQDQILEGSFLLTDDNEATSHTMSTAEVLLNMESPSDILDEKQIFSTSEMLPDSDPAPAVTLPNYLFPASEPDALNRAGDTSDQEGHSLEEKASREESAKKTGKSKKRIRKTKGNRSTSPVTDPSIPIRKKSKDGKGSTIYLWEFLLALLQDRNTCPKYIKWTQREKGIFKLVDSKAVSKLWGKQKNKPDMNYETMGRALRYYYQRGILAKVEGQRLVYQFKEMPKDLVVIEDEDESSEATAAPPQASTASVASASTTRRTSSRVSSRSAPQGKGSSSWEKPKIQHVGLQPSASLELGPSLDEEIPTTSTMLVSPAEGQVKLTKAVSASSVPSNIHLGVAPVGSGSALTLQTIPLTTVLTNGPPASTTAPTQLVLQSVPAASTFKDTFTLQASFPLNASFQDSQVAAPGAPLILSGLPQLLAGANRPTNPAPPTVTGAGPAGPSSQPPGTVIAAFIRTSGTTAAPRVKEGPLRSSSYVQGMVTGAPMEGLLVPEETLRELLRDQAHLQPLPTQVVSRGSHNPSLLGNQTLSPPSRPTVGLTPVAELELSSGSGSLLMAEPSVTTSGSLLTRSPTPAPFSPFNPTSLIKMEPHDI
# Summary of the method: as §1
# ELK4 = molecular target: T3, ELK4 (Homo sapiens, UniProt P28324-2 1-405); details: protein: recombinant; tags: N-terminal GST; dsDNA, one strand shown
# T3 sequence: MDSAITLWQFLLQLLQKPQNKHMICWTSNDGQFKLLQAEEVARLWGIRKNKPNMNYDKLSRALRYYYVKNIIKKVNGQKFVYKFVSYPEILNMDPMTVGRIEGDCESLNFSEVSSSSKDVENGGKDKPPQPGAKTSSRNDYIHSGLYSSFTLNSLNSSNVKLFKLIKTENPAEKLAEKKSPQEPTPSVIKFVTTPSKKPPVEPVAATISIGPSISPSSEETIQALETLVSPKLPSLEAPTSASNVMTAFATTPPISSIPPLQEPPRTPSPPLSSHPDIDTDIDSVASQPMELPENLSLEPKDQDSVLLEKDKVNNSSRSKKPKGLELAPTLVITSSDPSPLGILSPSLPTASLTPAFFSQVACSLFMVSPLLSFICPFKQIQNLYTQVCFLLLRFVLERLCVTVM
# Summary of the method: as §1
# ETV2 = molecular target: T4, ETV2 (Homo sapiens, UniProt O00321 1-342); details: protein: recombinant; tags: N-terminal GST; dsDNA, one strand shown
# T4 sequence: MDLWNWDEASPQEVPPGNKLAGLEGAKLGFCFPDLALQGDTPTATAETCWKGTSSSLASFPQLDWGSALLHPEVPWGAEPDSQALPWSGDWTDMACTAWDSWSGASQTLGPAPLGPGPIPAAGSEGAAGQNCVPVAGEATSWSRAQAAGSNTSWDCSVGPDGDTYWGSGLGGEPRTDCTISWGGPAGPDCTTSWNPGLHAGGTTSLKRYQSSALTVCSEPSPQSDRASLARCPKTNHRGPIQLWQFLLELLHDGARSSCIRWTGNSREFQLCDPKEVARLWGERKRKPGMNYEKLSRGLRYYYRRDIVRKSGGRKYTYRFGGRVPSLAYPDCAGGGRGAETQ
# Summary of the method: as §1
# ELF3 = molecular target: T5, ELF3 (Homo sapiens, UniProt P78545 1-371); details: protein: recombinant; tags: N-terminal GST; dsDNA, one strand shown
# T5 sequence: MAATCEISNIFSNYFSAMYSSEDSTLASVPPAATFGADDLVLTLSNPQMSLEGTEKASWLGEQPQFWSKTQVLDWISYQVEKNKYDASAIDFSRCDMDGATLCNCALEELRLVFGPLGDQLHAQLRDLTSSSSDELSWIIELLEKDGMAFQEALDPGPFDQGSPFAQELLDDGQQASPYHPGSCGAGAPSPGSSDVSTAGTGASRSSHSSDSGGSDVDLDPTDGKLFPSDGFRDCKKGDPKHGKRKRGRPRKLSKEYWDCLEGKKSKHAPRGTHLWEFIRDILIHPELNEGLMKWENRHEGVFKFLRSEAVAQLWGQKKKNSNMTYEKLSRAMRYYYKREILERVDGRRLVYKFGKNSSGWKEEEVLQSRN
# Summary of the method: as §1
# CRX = CRX (Homo sapiens, UniProt O43186 1-299); details: protein: recombinant; tags: N-terminal GST; dsDNA, one strand shown
# CRX, sequence (O43186 whole entry): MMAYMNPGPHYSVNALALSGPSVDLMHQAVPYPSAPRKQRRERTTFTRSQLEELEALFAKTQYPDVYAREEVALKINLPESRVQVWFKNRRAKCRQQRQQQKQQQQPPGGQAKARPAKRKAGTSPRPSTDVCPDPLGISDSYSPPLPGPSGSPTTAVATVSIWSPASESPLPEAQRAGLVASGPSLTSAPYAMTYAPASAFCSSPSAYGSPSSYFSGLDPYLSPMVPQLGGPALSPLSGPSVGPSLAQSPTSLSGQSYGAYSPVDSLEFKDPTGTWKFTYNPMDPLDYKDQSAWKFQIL
# Summary of the method: as §1
# ETV1 = ETV1 (Homo sapiens, UniProt P50549 1-477); details: protein: recombinant; tags: N-terminal GST; dsDNA, one strand shown
# ETV1, sequence (P50549 whole entry): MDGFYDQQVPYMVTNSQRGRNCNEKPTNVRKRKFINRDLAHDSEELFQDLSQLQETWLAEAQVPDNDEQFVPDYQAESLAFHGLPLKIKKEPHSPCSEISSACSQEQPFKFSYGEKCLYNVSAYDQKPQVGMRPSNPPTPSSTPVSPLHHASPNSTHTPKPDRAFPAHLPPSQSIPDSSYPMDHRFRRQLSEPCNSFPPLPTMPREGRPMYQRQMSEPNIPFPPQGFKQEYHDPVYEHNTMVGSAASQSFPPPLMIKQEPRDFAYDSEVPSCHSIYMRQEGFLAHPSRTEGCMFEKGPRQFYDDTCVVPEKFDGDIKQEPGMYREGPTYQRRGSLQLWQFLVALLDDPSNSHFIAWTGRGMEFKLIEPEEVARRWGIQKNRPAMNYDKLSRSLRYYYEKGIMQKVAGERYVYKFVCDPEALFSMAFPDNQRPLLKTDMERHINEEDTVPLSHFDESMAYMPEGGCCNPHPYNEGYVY
# Summary of the method: as §1
# ERF = molecular target: T6, ERF (Homo sapiens, UniProt P50548 1-548); details: protein: recombinant; tags: N-terminal GST; dsDNA, one strand shown
# T6 sequence: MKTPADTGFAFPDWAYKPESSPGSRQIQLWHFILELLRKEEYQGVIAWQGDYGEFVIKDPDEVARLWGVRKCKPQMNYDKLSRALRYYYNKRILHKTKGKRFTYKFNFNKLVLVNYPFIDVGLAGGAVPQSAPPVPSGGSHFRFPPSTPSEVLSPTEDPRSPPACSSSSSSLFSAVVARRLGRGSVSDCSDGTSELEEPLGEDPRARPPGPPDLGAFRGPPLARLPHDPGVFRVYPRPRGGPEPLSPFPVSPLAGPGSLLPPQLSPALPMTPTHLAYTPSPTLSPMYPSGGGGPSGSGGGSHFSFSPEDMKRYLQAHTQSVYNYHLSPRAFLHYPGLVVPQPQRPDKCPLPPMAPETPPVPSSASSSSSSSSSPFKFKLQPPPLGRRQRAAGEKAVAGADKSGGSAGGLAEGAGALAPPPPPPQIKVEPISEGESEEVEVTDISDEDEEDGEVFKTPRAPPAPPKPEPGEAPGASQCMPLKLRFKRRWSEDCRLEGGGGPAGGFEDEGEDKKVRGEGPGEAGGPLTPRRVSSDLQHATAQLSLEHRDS
# Summary of the method: as §1
# ETV3L = molecular target: T7, ETV3L (Homo sapiens, UniProt Q6ZN32 1-361); details: protein: recombinant; tags: N-terminal GST; dsDNA, one strand shown
# T7 sequence: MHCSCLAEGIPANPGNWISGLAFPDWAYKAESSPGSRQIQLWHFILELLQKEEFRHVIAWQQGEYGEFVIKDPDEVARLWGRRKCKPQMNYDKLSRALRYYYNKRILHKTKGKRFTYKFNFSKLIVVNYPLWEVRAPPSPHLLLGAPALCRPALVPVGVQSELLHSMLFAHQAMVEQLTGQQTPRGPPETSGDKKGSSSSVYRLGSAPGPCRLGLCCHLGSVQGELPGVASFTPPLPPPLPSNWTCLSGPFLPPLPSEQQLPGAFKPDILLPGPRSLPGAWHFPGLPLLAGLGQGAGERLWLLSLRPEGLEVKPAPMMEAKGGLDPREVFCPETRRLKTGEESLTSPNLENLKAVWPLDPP
# Summary of the method: as §1
# ETS2 = molecular target: T8, ETS2 (Homo sapiens, UniProt P15036 1-469); details: protein: recombinant; tags: N-terminal GST; dsDNA, one strand shown
# T8 sequence: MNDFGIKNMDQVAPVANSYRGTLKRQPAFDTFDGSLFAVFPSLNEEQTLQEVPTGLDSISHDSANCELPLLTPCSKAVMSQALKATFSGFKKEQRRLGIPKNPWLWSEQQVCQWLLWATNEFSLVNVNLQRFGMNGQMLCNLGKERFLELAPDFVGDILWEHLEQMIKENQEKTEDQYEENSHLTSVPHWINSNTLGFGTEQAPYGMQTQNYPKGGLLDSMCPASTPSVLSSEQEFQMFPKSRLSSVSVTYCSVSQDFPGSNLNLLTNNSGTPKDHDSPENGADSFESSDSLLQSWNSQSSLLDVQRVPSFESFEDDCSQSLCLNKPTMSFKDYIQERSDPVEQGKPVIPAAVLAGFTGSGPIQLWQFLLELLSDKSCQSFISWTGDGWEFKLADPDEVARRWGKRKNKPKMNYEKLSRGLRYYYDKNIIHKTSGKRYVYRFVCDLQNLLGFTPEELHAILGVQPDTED
# Summary of the method: as §1
# SPDEF = molecular target: T9, SPDEF (Homo sapiens, UniProt O95238 1-335); details: protein: recombinant; tags: N-terminal GST; dsDNA, one strand shown
# T9 sequence: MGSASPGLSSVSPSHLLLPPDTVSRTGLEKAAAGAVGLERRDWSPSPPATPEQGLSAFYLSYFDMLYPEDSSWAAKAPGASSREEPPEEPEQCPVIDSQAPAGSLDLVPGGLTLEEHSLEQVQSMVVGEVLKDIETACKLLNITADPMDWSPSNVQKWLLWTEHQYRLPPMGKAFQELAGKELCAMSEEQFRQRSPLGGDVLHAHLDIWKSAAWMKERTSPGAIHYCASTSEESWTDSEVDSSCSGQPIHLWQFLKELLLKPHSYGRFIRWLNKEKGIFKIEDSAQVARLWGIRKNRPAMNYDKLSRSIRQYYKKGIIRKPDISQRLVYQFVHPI
# Summary of the method: as §1
# ETV7 = molecular target: T10, ETV7 (Homo sapiens, UniProt Q9Y603 1-341); details: protein: recombinant; tags: N-terminal GST; dsDNA, one strand shown
# T10 sequence: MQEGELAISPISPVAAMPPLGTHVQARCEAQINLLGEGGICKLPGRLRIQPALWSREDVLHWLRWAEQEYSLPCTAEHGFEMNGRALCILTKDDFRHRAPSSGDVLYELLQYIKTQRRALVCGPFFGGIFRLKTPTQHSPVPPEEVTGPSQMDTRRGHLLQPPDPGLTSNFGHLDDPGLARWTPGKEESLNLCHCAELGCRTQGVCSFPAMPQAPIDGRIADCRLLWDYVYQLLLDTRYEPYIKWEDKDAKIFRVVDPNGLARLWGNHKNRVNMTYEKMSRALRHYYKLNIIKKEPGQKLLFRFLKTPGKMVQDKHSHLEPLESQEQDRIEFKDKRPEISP
# Summary of the method: as §1
# ELF5 = molecular target: T11, ELF5 (Homo sapiens, UniProt Q9UKW6-2 1-255); details: protein: recombinant; tags: N-terminal GST; dsDNA, one strand shown
# T11 sequence: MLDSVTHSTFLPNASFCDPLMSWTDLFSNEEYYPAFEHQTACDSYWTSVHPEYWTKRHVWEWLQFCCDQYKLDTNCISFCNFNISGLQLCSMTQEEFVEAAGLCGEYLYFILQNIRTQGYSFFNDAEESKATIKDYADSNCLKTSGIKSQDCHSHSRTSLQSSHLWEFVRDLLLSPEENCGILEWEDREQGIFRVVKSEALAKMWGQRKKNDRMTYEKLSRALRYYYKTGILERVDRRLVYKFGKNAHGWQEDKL
# Summary of the method: as §1
# ETV3 = molecular target: T12, ETV3 (Homo sapiens, UniProt P41162-2 1-143); details: protein: recombinant; tags: N-terminal GST; dsDNA, one strand shown
# T12 sequence: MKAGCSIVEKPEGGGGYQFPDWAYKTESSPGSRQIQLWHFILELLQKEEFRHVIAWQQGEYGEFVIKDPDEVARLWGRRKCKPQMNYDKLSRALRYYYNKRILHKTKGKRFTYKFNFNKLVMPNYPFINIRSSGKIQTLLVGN
# Summary of the method: as §1
# ETV6 = ETV6 (Homo sapiens, UniProt P41212 1-452); details: protein: recombinant; tags: N-terminal GST; dsDNA, one strand shown
# ETV6, sequence (P41212 whole entry): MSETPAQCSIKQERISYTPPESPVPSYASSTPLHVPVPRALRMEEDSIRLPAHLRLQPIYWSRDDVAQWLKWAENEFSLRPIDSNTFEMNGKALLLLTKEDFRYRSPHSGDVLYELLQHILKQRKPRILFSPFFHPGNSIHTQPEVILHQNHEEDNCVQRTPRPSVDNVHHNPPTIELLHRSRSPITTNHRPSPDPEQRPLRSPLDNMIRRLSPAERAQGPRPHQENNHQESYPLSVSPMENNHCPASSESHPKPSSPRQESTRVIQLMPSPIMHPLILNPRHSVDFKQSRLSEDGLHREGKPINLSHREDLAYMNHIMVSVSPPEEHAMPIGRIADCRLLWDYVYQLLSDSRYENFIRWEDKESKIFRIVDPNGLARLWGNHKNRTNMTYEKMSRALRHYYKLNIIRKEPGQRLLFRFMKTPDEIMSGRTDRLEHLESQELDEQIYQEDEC
# Summary of the method: as §1
sequence,measurement,setting,value
ATACTT,binding signal,FEV,"1.6 fold enrichment (6-mer frequency, TF over GST control)"
same,binding signal,ETV5,"1.6 fold enrichment (6-mer frequency, TF over GST control)"
same,binding signal,HSF1,"1.34 fold enrichment (6-mer frequency, TF over GST control)"
same,binding signal,SPIC,"1.58 fold enrichment (6-mer frequency, TF over GST control)"
same,binding signal,ELF4,"1.55 fold enrichment (6-mer frequency, TF over GST control)"
same,binding signal,ELK4,"1.55 fold enrichment (6-mer frequency, TF over GST control)"
same,binding signal,ETV2,"1.53 fold enrichment (6-mer frequency, TF over GST control)"
same,binding signal,ELF3,"1.58 fold enrichment (6-mer frequency, TF over GST control)"
same,binding signal,CRX,"1.71 fold enrichment (6-mer frequency, TF over GST control)"
same,binding signal,ETV1,"1.72 fold enrichment (6-mer frequency, TF over GST control)"
same,binding signal,ERF,"1.66 fold enrichment (6-mer frequency, TF over GST control)"
same,binding signal,ETV3L,"1.59 fold enrichment (6-mer frequency, TF over GST control)"
same,binding signal,ETS2,"1.59 fold enrichment (6-mer frequency, TF over GST control)"
same,binding signal,SPDEF,"1.63 fold enrichment (6-mer frequency, TF over GST control)"
same,binding signal,ETV7,"1.69 fold enrichment (6-mer frequency, TF over GST control)"
same,binding signal,ELF5,"1.84 fold enrichment (6-mer frequency, TF over GST control)"
same,binding signal,ETV3,"1.63 fold enrichment (6-mer frequency, TF over GST control)"
same,binding signal,ETV6,"1.87 fold enrichment (6-mer frequency, TF over GST control)"

# — PMC7862700, “An all-to-all approach to the identification of sequence-specific readers for epigenetic DNA modifications on cytosine”
